PubChem BioAssay AID1159580 (chemical genetic matrix, 2015)
“And” between values parts separate entries of the source, which are not always exact repeats. Equal entries are not always repeated. In all, about 5,500 compounds went through this assay and about 2,000 (36%) were called active. About 18% were inconclusive and are not listed. No stated cut-off is given here; in the data, active means normalized growth mostly below about 0.91 (no sharp cut-off); inconclusive means no clear call, values can overlap the other calls; inactive means mostly above about 0.92. Some of the results follow.

Assay: chemical genetic growth profiling, strain panel (AID 1159580);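 further: tested at 20 µM; growth read once vehicle control cultures reached saturation at 30 °C; 1 = growth at the plate median or of vehicle wells; lower values mean less growth of the strain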
Details: S. cerevisiae deletion strains, growth OD

Measured: normalized growth

CC(C(=O)O)c1ccc(N2Cc3ccccc3C2=O)cc1 (configuration not stated)
inactive: locus YAL021C, strain ccr4, hits give low values 0.994 | locus YAL026C, strain drs2, hits give low values 1 | locus YAL030W, strain snc1, hits give low values 0.994 | locus YBL061C, strain skt5, hits give low values 0.983 | locus YBR009C, strain hhf1, hits give low values 0.97 | locus YBR021W, strain FUR4, hits give low values 1.01 | locus YBR023C, strain chs3, hits give low values 0.966 | locus YBR171W, strain sec66, hits give low values 0.971 | locus YBR229C, strain ROT2, hits give low values 1.01 | locus YBR231C, strain swc5, hits give low values 0.993 | locus YBR279W, strain paf1, hits give low values 0.972 | locus YCL011C, strain gbp2, hits give low values 0.946 | locus YCL016C, strain dcc1, hits give low values 0.956 | locus YCL029C, strain bik1, hits give low values 0.996 | locus YCL061C, strain MRC1, hits give low values 0.986 | locus YCL069W, strain vba3, hits give low values 0.994 | locus YCR088W, strain abp1, hits give low values 0.987 | locus YDL005C, strain med2, hits give low values 0.991 | locus YDL035C, strain GPR1, hits give low values 1.02 | locus YDL040C, strain nat1, hits give low values 0.989 | locus YDL074C, strain BRE1, hits give low values 1.02 | locus YDL101C, strain DUN1, hits give low values 1.01 | locus YDL185W, strain tfp1, hits give low values 0.989 | locus YDL192W, strain arf1, hits give low values 0.99 | locus YDR001C, strain nth1, hits give low values 0.99 | locus YDR069C, strain doa4, hits give low values 0.993 | locus YDR101C, strain arx1, hits give low values 1 | locus YDR137W, strain rgp1, hits give low values 0.988 | locus YDR159W, strain sac3, hits give low values 1.05 | locus YDR162C, strain NBP2, hits give low values 1.01 | locus YDR195W, strain ref2 1.01 | locus YDR297W, strain sur2, hits give low values 0.99 | locus YDR318W, strain mcm21, hits give low values 0.99 | locus YDR334W, strain swr1, hits give low values 0.986 | locus YDR335W, strain msn5, hits give low values 0.993 | locus YDR388W, hits give low values 0.992 | locus YDR392W, strain spt3, hits give low values 0.988 | locus YDR502C, strain sam2, hits give low values 1 | locus YEL003W, strain gim4, hits give low values 1.01 | locus YEL037C, strain rad23, hits give low values 0.975 | locus YEL061C, strain CIN8 (second series), hits give low values 0.99 | locus YEL061C, strain CIN8, hits give low values 1.01 | locus YER015W, strain faa2, hits give low values 1 | locus YER016W, strain bim1, hits give low values 0.993 | locus YER110C, hits give low values 0.994 | locus YER111C, strain swi4, hits give low values 0.985 | locus YER155C, strain BEM2 (second series), hits give low values 0.948 | locus YER155C, strain BEM2, hits give low values 1.02 | locus YER167W, strain BCK2, hits give low values 1.01 | locus YFR010W, strain ubp6, hits give low values 1 | locus YGL078C, strain dbp3, hits give low values 0.985 | locus YGL086W, strain mad1, hits give low values 1.01 | locus YGL167C, strain pmr1, hits give low values 0.991 | locus YGL173C, strain kem1, hits give low values 0.997 | locus YGL227W, strain vid30, hits give low values 0.988 | locus YGL240W, strain doc1, hits give low values 1 | locus YGL248W, strain PDE1, hits give low values 1.02 | locus YGL253W, strain hxk2, hits give low values 1 | locus YGR135W, strain pre9, hits give low values 0.971 | locus YGR252W, strain gcn5, hits give low values 0.938 | locus YHR013C, strain ard1, hits give low values 0.961 | locus YHR027C, strain rpn1, hits give low values 0.986 | locus YHR030C, strain SLT2, hits give low values 1.01 and 0.993 | locus YHR079C, strain IRE1 (second series), hits give low values 1.01 | locus YHR079C, strain IRE1, hits give low values 0.987 | locus YHR094C, strain hxt1, hits give low values 0.987 | locus YHR129C, strain ARP1, hits give low values 1.02 | locus YHR142W, strain chs7, hits give low values 0.941 | locus YHR200W, strain rpn10, hits give low values 1 | locus YIL066C, strain RNR3, hits give low values 1.02 | locus YIL073C, strain SPO22, hits give low values 1 | locus YIL125W, strain kgd1, hits give low values 0.984 | locus YIR030C, strain dcg1, hits give low values 0.996 | locus YJL092W, strain hpr5, hits give low values 0.959 | locus YJL095W, strain BCK1 (second series), hits give low values 0.994 | locus YJL095W, strain BCK1, hits give low values 1.01 and 0.986 | locus YJL115W, strain asf1, hits give low values 0.982 | locus YJL129C, strain trk1, hits give low values 0.965 | locus YJL134W, strain LCB3, hits give low values 1.01 | locus YJL154C, strain vps35, hits give low values 0.987 | locus YJL164C, strain tpk1, hits give low values 0.988 | locus YJL166W, strain qcr8, hits give low values 0.987 | locus YJL168C, strain set2, hits give low values 0.98 | locus YJL187C, strain SWE1 (second series), hits give low values 1.01 | locus YJL187C, strain SWE1, hits give low values 0.993 | locus YJR043C, strain POL32, hits give low values 1.02 | locus YJR066W, strain TOR1, hits give low values 0.914
